Screening data (PubChem BioAssay)
Most compounds without a hit are left out; they make up all but 7% or so of the library.
PI5P4Ka inh = qHTS for Inhibitors of phosphatidylinositol 5-phosphate 4-kinase (PI5P4K). max response, %. PI5P4Kalpha enzyme, ADP-Glo luminescence, 60 min; hits give low values. Phosphatidylinositol 5-phosphate 4-kinase type-2 alpha (Homo sapiens), P48426. 330,000 compounds, 1.2% hits; active = max response of -50% or lower; inconclusive = between -30% and -50%; inactive = -30% or higher; note: value at the top dose of about 77 µM
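Human PI5P4Kalpha with substrate in 0.038 M HEPES pH 7.4, 0.28 mM EGTA, 0.1% CHAPS, 5% DMSO; reaction started with 5 microM ATP (final), 60 min at room temperature. ADP formed read by ADP-Glo luminescence.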
GCN5L2 inh = qHTS Assay for Inhibitors of GCN5L2 | Potency, µM (top dose mostly 58.9 µM), actives largely listed as inhibitors | GCN5L2 HAT assay, ThioGlo1 CoA-SH fluorescence | Histone acetyltransferase KAT2A (Homo sapiens), Q92830 | 390,000 compounds, 0.21% hits
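qHTS, 1536-well. 20nM enzyme, pH 7.5 HEPES/EDTA/Tween-20 buffer; 15 min compound preinc., RT. Start: 75uM H3(1-25), 70uM AcCoA, 50uM ThioGlo1. Read Ex340/Em540 at t=0 (autofluorescence flag) and t=20 min.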
PLK1 PBD inh = qHTS for Inhibitors of PLK1-PDB (polo-like kinase 1 - polo-box domain): Primary Screen | Serine/threonine-protein kinase PLK1 (Homo sapiens), P53350 | Plk1 PBD binding of FITC phosphopeptide, fluorescence polarization | Potency, µM, actives largely listed as inhibitors | 360,000 compounds, 2.8% hits; note: series mostly up to about 57 µM; nearly all actives have a fitted effect of over 65% in size
BAZ2B inh = qHTS Assay for Inhibitors of BAZ2B; AlphaScreen BAZ2B-H3K14Ac peptide displacement; 360,000 compounds, 4.4% hits; AID 504333, 2011; Potency, µM (series often up to 114 µM), usual class: inhibitors; note: nearly all actives have a fitted effect of over 60% in size
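AlphaScreen displacement: compounds (up to 110uM) incubated 30 min at room temperature with a preformed 50 nM BAZ2B/50 nM biotinylated H3K14Ac peptide complex in PBS pH 7.4 with Tween-20. Donor and acceptor beads at 10 ug/mL final added, 20 min light-protected before reading.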
HP1b binding inh = HTS for Inhibitors of HP1-beta Chromodomain Interactions with Methylated Histone Tails; Chromobox protein homolog 1 (Homo sapiens), P83916; AlphaScreen HP1-beta / biotin-H3K9me3 peptide binding; Potency, µM (series often up to 114 µM), most hits filed as inhibitors; 390,000 compounds, 0.56% hits; AID 540317, 2011; note: nearly all actives have a fitted effect of over 70% in size
Target sequence (P83916 whole entry, looked up): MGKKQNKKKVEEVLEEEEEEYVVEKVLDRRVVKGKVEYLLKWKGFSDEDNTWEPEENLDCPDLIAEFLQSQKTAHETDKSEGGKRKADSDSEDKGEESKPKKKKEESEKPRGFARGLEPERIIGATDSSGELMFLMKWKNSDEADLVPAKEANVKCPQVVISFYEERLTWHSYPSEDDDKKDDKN
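Compound inhibition of the preformed complex between 50 nM HP1-beta and 50 nM biotinylated H3K9me3 peptide was read by AlphaScreen. Buffer was PBS pH 7.4 with 0.01% Tween-20. Incubations ran 30 min at room temperature, with 10 ug/mL donor/acceptor beads.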
JMJD2A Tudor inh = qHTS Assay for Inhibitors of JMJD2A-Tudor Domain; Lysine-specific demethylase 4A (Homo sapiens), O75164; AlphaScreen JMJD2A-Tudor / H3K4me3 peptide binding; Potency, µM (series often up to 114 µM), actives largely listed as inhibitors; 390,000 compounds, 4.4% hits; AID 504339, 2011; note: nearly all actives have a fitted effect of over 50% in size
Numbers stand for hits; 0 = inactive; ? = inconclusive; - = no result given; [ ] = dose if it differs, or a comment. Unless noted, calls come from the whole dose curve; as a rule, active = well fitted curve in the direction sought with a large enough effect; inconclusive = small, poorly fitted or top-dose-only effect, or another doubt; inactive = no such curve, though single readings can be large; an effect the other way counts as inactive or inconclusive.

SMILES | PI5P4Ka inh | GCN5L2 inh | PLK1 PBD inh | BAZ2B inh | HP1b binding inh | JMJD2A Tudor inh
O=C(O)Cc1sc(-c2ccc(Cl)cc2)nc1-c1ccccc1 | 0 | 0 | 24µM | 0 | ? | 25µM
O=C(Nc1ccc2c(c1)OCO2)c1ccccn1 | 0 | 0 | 0 | ? | ? | 4.5µM
Cc1cccc(N2CCN(C(=O)CSc3ccsc3[N+](=O)[O-])CC2C)c1 (centres undefined) | ? | 0 | 0 | 40µM | 0 | ?
Fc1ccccc1/C=N/n1c(COc2ccccc2)n[nH]c1=S | 0 | 0 | 24µM | ? | ? | 32µM
CCOC(=O)N1CCN(C(=O)CCSc2ccc(C)cc2)CC1 | ? | 0 | 3.36µM | 0 | 0 | 0[11.4 µM]
Cc1ccc(S(=O)(=O)N2CCC(C(=O)NC3CCCC3)CC2)cc1Cl | 0 | 0 | 0 | 0 | 0 | 100µM
COc1cc(C=C2NC(=O)NC2=O)ccc1O | ? | - | 0 | - | - | -
COc1cc(C)ccc1OCCOCCOc1ccc(C)cc1[N+](=O)[O-] | 0 | 0 | 0 | 0 | 0 | 0
COc1cccc(CNC(=O)c2ccc3nc(CCc4ccccc4)oc3c2)c1OC | - | 0 | - | 0 | 0 | 0
Cc1cc(OCc2cccc(S(=O)(=O)N3CCOCC3)c2)ccc1Cl | 0 | 0 | 0 | 0 | 0 | 0
C[C@@H]1CN([C@H](C)CO)C(=O)c2cc(Br)cnc2O[C@H]1CN(C)C(=O)Nc1ccc2c(c1)OCO2 | 0 | - | 0 | - | - | -
CCOC(=O)C1=CN(Cc2cccc(F)c2)S(=O)(=O)N(C)C1c1ccc(F)c(Cl)c1 (centres undefined) | 0 | 0 | 0 | - | 0 | 0
O=C(O)C(Cc1ccccc1)N1C(=O)/C(=C/c2cccs2)SC1=S (centres undefined) | 0 | 0 | ? | ? | 0 | ?
COc1ccccc1NC(=O)N1CCN(c2nnc(C)c3c(C)n(-c4ccccc4)nc23)CC1 | - | 0 | - | 0 | 0 | 0
CC(C)C[C@@H](CNCC(=O)[C@H](C)NC(=O)c1[nH]cnc1C(=O)N[C@@H](C)CN)NC(=O)c1nc[nH]c1C(=O)N[C@@H](CC(=O)O)C(=O)O | 0 | - | ? | - | ? | 79µM
Cc1ccc(CNCc2c(C(=O)O)n(Cc3ccc(C)cc3)c3cc(C)ccc23)cc1 | - | 0 | - | 0 | 0 | ?
COC(=O)C1=C(C)N(c2ccccc2)/C(=C/c2ccco2)C1=O | 0 | 0 | 0 | 0 | 0 | 0
CCc1ccc(N2CC(C(=O)N/N=C/c3cc([N+](=O)[O-])ccc3O)CC2=O)cc1 (centres undefined) | 0 | 0 | 0 | 50µM | 0 | 40µM
CC(=O)NC1C(=O)N(CCN2CCOCC2)c2ccc(Cl)cc21 (centres undefined) | 0 | 0 | 0 | 8.9µM | ? | 13µM
Cc1cc2c(s1)c1cnn(Cc3c(F)cccc3C(F)(F)F)c(=O)c1n2C | - | - | - | - | - | 0
Nc1ccc2nc3c(=O)n(C4CCCCC4)c(=O)[nH]c3nc2c1 | ? | 0 | 5.3µM | 0 | 0 | 0
Cn1c(=O)[nH]c(NCCc2ccc(O)cc2)c([N+](=O)[O-])c1=O | -71.4 | - | 0 | - | 0 | 0
CC(C)C[C@@H](CNCC(=O)[C@H](CC(C)C)NC(=O)c1[nH]cnc1C(=O)N[C@@H](C)CN)NC(=O)c1nc[nH]c1C(=O)N[C@@H](CC(C)C)C(=O)O | ? | - | 27µM | - | 0 | 56µM
CCOc1ccc(/C=C2\SC(=S)N(CCC(=O)Nc3cccc(C(=O)O)c3)C2=O)cc1 | 0 | 0 | ? | 50µM | ? | 35µM
Cc1cc(C)c(OCC(=O)OCC(=O)NCCC2=CCCCC2)c(C)c1 | 0 | 0 | 0 | 0 | 0 | 0
Cc1ccc2nsnc2c1N(S(C)(=O)=O)S(C)(=O)=O | 0 | 0 | 0 | 0 | 0 | 0
Cc1ccc(-c2csc3ncn(CC#N)c(=O)c23)cc1C | -91 | 0 | 0 | 50µM | ? | 50µM
